# MARV entry inh: blocks Marburg virus binding to or entry into cells | Marburg virus pseudotyped entry inhibition, cell reporter | Potency, µM (titrated, usually from 37.8 µM), without a hit: at the highest dose activity change, negative = inhibition, actives largely listed as inhibitors | 300,000 compounds, 1.8% hits; calls by dose curve; tested in HEK293 cells; also: potency is read from the fitted curve at half-maximal effect
# VACV Venus inh: inhibitors of vaccinia virus (Venus reporter); 330,000 compounds, 0.46% hits; AID 720580; Potency, µM (titrated, usually from 36.5 µM), inactives show at the top dose activity change, negative = inhibition, most hits filed as inhibitors; Vaccinia virus Venus reporter expression, fluorescence; calls by dose curve; tested in A549 cells; also: potency is read from the fitted curve at half-maximal effect; nearly all actives have a fitted effect of over 30% in size
# HCV inh: blocks hepatitis C virus | Potency, µM (titrated, usually from 41.8 µM), for the others: at the top dose activity change, negative = inhibition, actives largely listed as inhibitors | Huh7.5.1 HCVcc-Cre infection, luciferase reporter, 44 h | 340,000 compounds, 3.4% hits; active = well fitted inhibition curve with a large enough effect; inconclusive = small, poorly fitted or top-dose-only effect, or another doubt; inactive = no such curve, though single readings can be large or run the other way; also: potency is read from the fitted curve at half-maximal effect
#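 Seed cells (1,000/well) for 4 h; treat with compound and infect with HCVcc-Cre, moi about 0.5. Incubate 44 h, then detect luciferase activity.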
# HCMV inh: human cytomegalovirus inhibition; HFF cells, HCMV-luciferase reporter, 72 h; active compounds read low; activity change, negative = inhibition, % at 57.5 µM; 410,000 compounds, 4.5% hits; AID 1259415; in the data active = activity change below about -60%; inconclusive = no clear call, values can overlap the other calls; inactive = above about -39%
#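 Human foreskin fibroblasts infected with luciferase-reporter HCMV at MOI 1 PFU/cell, compounds at two doses. Luciferase measured 72 h post infection; normalized to buffer-only basal and Salinomycin (10uM) controls.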
# LASV entry inh: Lassa virus entry inhibition; 300,000 compounds, 1.2% hits; Lassa virus pseudotype entry inhibition, cell reporter; Potency, µM (highest dose often 37.9 µM), for inactives: top-dose activity change, negative = inhibition, actives largely listed as inhibitors; AID 540256; calls by dose curve; tested in HEK293 cells; also: potency is read from the fitted curve at half-maximal effect; nearly all actives have a fitted effect of over 50% in size
# VACV mCherry inh: vaccinia inhibition (mCherry reporter); Potency, µM (doses to about 36.5 µM), inactives show top-dose activity change, negative = inhibition, most hits filed as inhibitors; Vaccinia virus mCherry reporter infection, fluorescence; 310,000 compounds, 0.63% hits; AID 720579; calls by dose curve; tested in A549 cells; also: potency is read from the fitted curve at half-maximal effect; nearly all actives have a fitted effect of over 35% in size
# Numbers without * were called inactive; i = inactive; ? = inconclusive; nt = no result given; + = active, no number; [ ] = remark or other dose. Compounds with a hit are over-represented: about 7.8% of the library has one in this group of screens. % is scaled to controls: 0 for no effect and ±100 for the full control effect.
SMILES,MARV entry inh,VACV Venus inh,HCV inh,HCMV inh,LASV entry inh,VACV mCherry inh
COc1ccc(Cn2c(=O)n(-c3ccc(F)c(Cl)c3)c(=O)c3c2c2cc(OC)ccc2n3C)cc1,nt,-4%,nt,-16,26%[46.1 µM],-12%
CCC1=C/C(=C/c2sc3ccccc3[n+]2CC)CC(C)(C)C1,-33%[46.1 µM],-10%,?,-40,4%[46.1 µM],-4%
Cc1c(CCOC(=O)C23CC4CC(CC(C4)C2)C3)sc[n+]1CC#N,?,-15%,-17%,-99*,?,-5%
O=[N+]([O-])c1ccc(C(c2sc3nc(-c4ccco4)nn3c2O)N2CCN(c3cccc(Cl)c3)CC2)cc1 (configuration not stated),nt,-16%,nt,3,18%[46.1 µM],-4%
O=C(NCc1cc(C(F)(F)F)ccc1Cl)c1cccc2c1C(=O)c1ccc(N3CCC(N4CCCCC4)CC3)cc1S2(=O)=O,nt,?,nt,-101*,nt,?
Cc1ccc2nc(-c3ccc(SCC(=O)Nc4ccc5c(c4)OCCO5)nc3)[nH]c2c1,-14%,-14%,?,45,?,-26%
O=C1C(=O)c2ccccc2C([O-])=C1[n+]1ccccc1,nt,nt,6%,-36,nt,nt
Cc1cc(=O)n2nc(N3CCC(C(=O)N4CCN(c5ccccc5)CC4)CC3)sc2n1,?,-5%,-11%,-31,6%[46.1 µM],-11%
COc1ccc(/C(N)=N/OC(=O)c2c(-c3ccccc3Cl)noc2C)cc1OC,?,?,13µM*,-79*,?,-11%
Cc1cccnc1NC(=S)Nc1ncccc1C,?,-10%,-1%,10,?,i
Cc1ccccc1Cn1cc(NC(=O)c2cc3nc(-c4ccco4)cc(C(F)(F)F)n3n2)cn1,-10%,-22%,10µM*,-28,-5%,?
Cc1ccccc1CSc1nc2cccnc2n1Cc1ccc(C(=O)NCCc2cccs2)cc1,nt,-15%,nt,94,-3%[46.1 µM],-21%
Cc1cnc(C)c(-c2ccc(F)c3c2OC(CNC(=O)Cc2c(C)[nH]c4ccccc24)C3)n1 (configuration not stated),nt,-2%,nt,nt,nt,-13%
COC(=O)C(c1ccccc1)(c1cn(C)c2ccccc12)C(Nc1ccccc1)c1cccc(Br)c1 (configuration not stated),nt,nt,nt,-14,nt,nt
COc1ccc(NC(=O)CSc2nc(-c3ccc(OC)cc3)cc(=O)[nH]2)cc1,5%[46.1 µM],2%,nt,34,13%[46.1 µM],-10%
N#Cc1cnn(-c2nc(SCc3ccccc3)nc3sc4c(c23)CCCC4)c1N,-29%,nt,0%,-101*,-25%,nt
COc1cc2nc(N3CCCCC3)nc(NC3CCN(Cc4ccccc4)CC3)c2cc1OC,nt,-28%,nt,nt,nt,-7%
CC(C)CC(=O)NC(=S)Nc1ccc(S(=O)(=O)Nc2nccs2)cc1,11%,-13%,23%,-71*,-13%,-25%
O=[N+]([O-])c1ccc(C=C2c3ccccc3-c3ccccc32)cc1,nt,-7%,nt,nt,nt,-15%
CCN1CCN(Cc2ccc(NC(=O)c3ccc(C)c(NC(=O)c4ccno4)c3)cc2C(F)(F)F)CC1,nt,?,-19%,-4,nt,-2%
Cc1ccc(CCNC(=O)c2ccc3c(c2)N(Cc2cccc(Cl)c2)C(=O)c2ccccc2S3(=O)=O)cc1,nt,-8%,nt,-38,-25%[46.1 µM],-4%
O=C1CN(C(=O)c2ccc(S(=O)(=O)N3CCCCC3)cc2)C(c2ccc(F)cc2)c2cc(Cl)ccc2N1 (configuration not stated),8.9µM*,-10%,nt,-4,?,-17%
COc1cc(NC(=O)CSc2ccc(-c3ccccn3)nn2)cc(OC)c1,?,?,?,?,?,11µM*
O=S(=O)(CC(CN1CCCC1)N1CCCC1)c1ccc2ccccc2c1 (configuration not stated),18µM*,nt,10µM*,-102*,10µM*,nt
CC1CCCC(C)N1C(=O)Cn1c(SCC(=O)NCc2ccc3c(c2)OCO3)nc2ccccc21 (configuration not stated),-4%,1%,4%,-68*,-2%,-8%
SMILES,MARV entry inh,VACV Venus inh,HCV inh,HCMV inh,LASV entry inh,VACV mCherry inh
O=C(NNC(=O)c1cccc(O)c1)Nc1ccc([N+](=O)[O-])cc1,-3%[46.1 µM],-10%,-3%,-96*,3%[46.1 µM],?
CC(C)c1ccc(NC(=S)NC2CCN(Cc3ccccc3)CC2)cc1,?,?,?,-27,18µM*,?
COC(=O)c1cc(NC(=O)c2cc3c(-c4ccccc4F)nn(C)c3s2)cc(C(=O)OC)c1,-16%[46.1 µM],-3%,nt,2,12%[46.1 µM],10%
CCN(Cc1ccccc1)S(=O)(=O)c1ccc(C(=O)N(CCCN(C)C)c2nc3cc(OC)ccc3s2)cc1,?,?,25µM*,-15,?,i
CC(C)Oc1ccc(C(=O)N2CC(=O)Nc3ccc(F)cc3C2c2ccc(F)cc2)cc1 (configuration not stated),-4%[46.1 µM],-12%,nt,12,?,-11%
COc1ccc(/C=C/c2cc(O)cc(O)c2)cc1,nt,0%,nt,nt,nt,i
COc1cc2c(cc1NC(=O)CSc1nnc(Cc3cccs3)n1Cc1ccco1)oc1ccccc12,?,nt,2µM*,43,-9%,nt
O=C(CCCc1nc(-c2ccc(Cl)cc2)no1)NC1CCCCC1,?,-13%,7.1µM*,1,?,-11%
O=C1CC2(CCCC2)CC(=O)N1CCCCNCC1COc2ccccc2O1 (configuration not stated),nt,?,nt,nt,nt,-20%
Cc1ccccc1Cn1cc(S(=O)(=O)CC(=O)Nc2nccs2)c2ccccc21,?,-23%,?,-76*,-28%,-28%
CCN(CC)S(=O)(=O)c1cccc(NC(=O)c2cc3ccccc3o2)c1,9%,-14%,10µM*,13,?,-13%
CCC(C)CCN1C(Nc2ccccc2)=NC[C@@H]1CC(C)C (some centres not stated),nt,-21%,-28%,-14,nt,-2%
NC(=S)N/N=C\c1c(OCc2ccccc2Cl)ccc2ccccc12,?,?,7.9µM*,-97*,?,?
C=C1CC[C@@H]2[C@](C)(CO)[C@H](O)CC[C@@]2(C)[C@@H]1C/C=C1/C(=O)OCC1O (some centres not stated),nt,-25%,1%,-77*,nt,-20%
CCOc1ccc(NS(=O)(=O)c2ccc(NC(=S)NC(=O)CC(C)C)cc2)cc1,-21%,?,11µM*,-1,?,nt
O=C(/C=C/c1ccccc1)c1c[nH]c2ccccc12,nt,-18%[7.34 µM],0%,18,nt,-21%[7.34 µM]
Cc1cc(N2CCN(C)CC2)nc2ccc(NC(=O)Nc3ccc(F)cc3F)cc12,nt,-8%,nt,?,?,-10%
CCSc1nnc(-c2ccc(Cl)cc2)c2ccccc12,8%,nt,-24%,?,2%,nt
COc1ccccc1OCC(=O)N(Cc1nc(-c2ccccc2)no1)C1CCCCC1,?,?,11µM*,14,-23%,nt
CC(C)(C)OC(=O)N1CCCN(C(c2ccnc3ccccc23)c2nnnn2-c2ccc3c(c2)OCCO3)CC1 (configuration not stated),nt,1%,nt,-19,nt,-7%
COc1ccc(OC)c(N2Cc3cc(C)c(C)cc3C2)c1,?,-5%,22µM*,7,-22%,-14%
CCc1ccc(NC(=O)C(C)OC(=O)c2c(C)nn(Cc3ccccc3)c2Cl)cc1 (configuration not stated),-23%[46.1 µM],-3%,11µM*,-24,?,i
COc1ccccc1C1CN(Cc2cnn(C)c2)Cc2ccccc2O1 (configuration not stated),nt,0%,nt,nt,nt,-9%
CCc1c(C)nc2ncnn2c1N1CCC(C(=O)N2CCN(c3ccc(F)cc3)CC2)CC1,-14%,nt,?,-88*,4%,nt
